“And” between values parts separate entries of the source, which are not always exact repeats. Identical values can stand only once. Records with an inconclusive call do not appear. Unmarked numbers belong to inactive results. The source made the active and inactive calls. Unless noted, the call rests on the fitted dose curve; in most records, active means well fitted activation curve with a large enough effect in the repeat runs; inconclusive means weak or mixed curves; inactive means no such curve, though single readings can be large or run the other way.
These compounds were tested against Nuclear receptor subfamily 1 group I member 2 (Homo sapiens) (UniProt O75469) (assay: Human pregnane X receptor (PXR) small molecule agonists, qHTS assay (AID 1346982; further: nearly all actives have a fitted effect of over 35% in size; further: potency means the concentration at half of the fitted maximal effect)). Settings: PXR-Luc HepG2, CYP3A4 luciferase reporter, 24 h; series mostly up to 92.4 µM; activation: at the top concentration.
Sequence of Nuclear receptor subfamily 1 group I member 2 (Homo sapiens) (O75469 whole entry, looked up): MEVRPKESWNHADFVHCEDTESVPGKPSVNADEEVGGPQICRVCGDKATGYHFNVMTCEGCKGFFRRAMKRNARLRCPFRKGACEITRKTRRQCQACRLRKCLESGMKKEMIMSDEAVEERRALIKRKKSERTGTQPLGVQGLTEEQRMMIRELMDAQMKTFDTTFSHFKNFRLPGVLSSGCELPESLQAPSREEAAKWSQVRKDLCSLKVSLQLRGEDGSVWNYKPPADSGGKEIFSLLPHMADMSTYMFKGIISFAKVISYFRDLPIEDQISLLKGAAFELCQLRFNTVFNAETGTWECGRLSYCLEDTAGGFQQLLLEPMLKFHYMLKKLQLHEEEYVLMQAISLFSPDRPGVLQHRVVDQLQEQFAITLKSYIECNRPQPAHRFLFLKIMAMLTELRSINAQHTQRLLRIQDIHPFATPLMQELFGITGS
How it was run: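 Agonist mode qHTS: PXR-Luc HepG2 cells plated 5 hr before DMSO-dissolved compounds were pinned in, cultured 24 hr at 37 C, 5% CO2; ONE-Glo luminescence readout.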
On the % scale 0 is the no-effect control and ±100 the full control effect.

Compound | Potency | activation
c1ccc2c(c1)OCC(C1=NCCN1)O2 (stereo not given) | 11.9 µM (active) | 
CC(C)CCCCCOC(=O)c1ccccc1C(=O)OCCCCCC(C)C | 48 µM (active) | 
CC(C)CC(C)N (stereo not given) |  | 2.36%
CC(C)CBr |  | -2.36%
CCOC(=O)c1ccccc1S(=O)(=O)NC(=O)Nc1nc(Cl)cc(OC)n1 |  | 10.4%
Cn1cc(C2=C(c3cn(C4CCN(Cc5ccccn5)CC4)c4ccccc34)C(=O)NC2=O)c2ccccc21 |  | -2.54% [at 42.5 µM]
CN(CCCC(O)c1cccnc1)N=O (stereo not given) |  | -1.45%
CC(C)N1C(=O)N(c2ccccc2)CSC1=NC(C)(C)C | 6.11 µM (active) | 
CCCCCCCCCCBr |  | 3.27%
Nc1ccc(Sc2ccc(N)cc2)cc1 | 34.4 µM (active) | 
N#CCCO |  | 0.612%
Oc1ccc(C(c2ccc(O)cc2)(C(F)(F)F)C(F)(F)F)cc1 | 24.2 µM (active) and 27.3 µM (active) | 
Brc1c(Br)c(Br)c(Oc2c(Br)c(Br)c(Br)c(Br)c2Br)c(Br)c1Br |  | -0.0764% [at 19 µM]
CN(C)S(=O)(=O)N(SC(F)(Cl)Cl)c1ccccc1 |  | -24.4%
N#CC(Cl)Cl |  | -1.22%
Nc1ccc(Cc2ccc(N)c(Cl)c2)cc1Cl | 52.7 µM (active) | 
CCC(C)c1cc([N+](=O)[O-])cc([N+](=O)[O-])c1OC(=O)C=C(C)C (stereo not given) | 61.1 µM (active) | 
Cc1cc(C)c(C2=C(OC(=O)CC(C)(C)C)C3(CCCC3)OC2=O)c(C)c1 |  | 21.1%
COc1ccc(N)cc1N | 11.2 µM (active) and 33 µM (active) | 

Compound | Potency | activation
S=C=Nc1cccc2ccccc12 | 10.8 µM (active) | 
Nc1ccc(Cl)cc1C(=O)c1ccccc1 | 61.1 µM (active) | 
CC(=[OH+])/C=C(/C)[O-].CC(=[OH+])/C=C(\C)[O-].CC(=[OH+])/C=C(\C)[O-].[Al] |  | 4.7%
O=c1c(C2CC(c3ccc(-c4ccc(Br)cc4)cc3)Cc3ccccc32)c(O)sc2ccccc12 (stereo not given) | 18.8 µM (active) | 
O=C1C=CC(=O)c2ccccc21 |  | -31.6%
S=C(SSC(=S)N1CCCCC1)N1CCCCC1 | 9.44 µM (active) | 
CCCCOP(=O)(CCCC)OCCCC |  | 6.7%
Nc1ccc([N+](=O)[O-])cc1Cl |  | 18.1%
O=C/C(Cl)=C(/Cl)C(=O)O |  | 2.54%
O=c1[nH]c2ccccc2n1C1CCN(CCCC(c2ccc(F)cc2)c2ccc(F)cc2)CC1 | inactive | 
COc1ccc(OC)c(C=O)c1 |  | -4.96%
[Cl][Sb]([Cl])[Cl] | 27.3 µM (active) | 
CCCCCCCCCBr |  | 3.41%
CC(C)(C)C(O)C(Oc1ccc(-c2ccccc2)cc1)n1cncn1 (stereo not given) | 19.3 µM (active) | 
CCOCn1c(-c2ccc(Cl)cc2)c(C#N)c(Br)c1C(F)(F)F | 1.37 µM (active) | 
CC1(C)[C@H](C(=O)O[C@H](C#N)c2cccc(Oc3ccccc3)c2)[C@@H]1/C=C(\Cl)C(F)(F)F | 3.57 µM (active) and 2.43 µM (active) | 
Clc1ccc(CCC(Cn2ccnc2)Sc2c(Cl)cccc2Cl)cc1 (stereo not given) | 4.22 µM (active) | 
C[C@@H]1O[C@@H](O[C@H]2C[C@@H](O)[C@]3(CO)[C@H]4[C@H](O)C[C@]5(C)[C@@H](C6=CC(=O)OC6)CC[C@]5(O)[C@@H]4CC[C@]3(O)C2)[C@H](O)[C@H](O)[C@H]1O |  | -48.8% [at 42.5 µM]
CC(C)Oc1cccc(NC(=O)c2ccccc2C(F)(F)F)c1 | 19.3 µM (active) | 

What follows are compounds tested against Acetylcholinesterase (Homo sapiens) (UniProt P22303) (assay: Acetylcholinesterase (AChE) small molecule antagonists: colormetric cell-based qHTS assay (AID 1347395; calls by dose curve; further: nearly all actives have a fitted effect of over 30% in size)). Settings: SH-SY5Y cells AChE activity, colorimetric (Ellman); series mostly up to 115 µM; activity, negative = inhibition: at the top concentration.
Sequence of Acetylcholinesterase (Homo sapiens) (P22303 whole entry, looked up): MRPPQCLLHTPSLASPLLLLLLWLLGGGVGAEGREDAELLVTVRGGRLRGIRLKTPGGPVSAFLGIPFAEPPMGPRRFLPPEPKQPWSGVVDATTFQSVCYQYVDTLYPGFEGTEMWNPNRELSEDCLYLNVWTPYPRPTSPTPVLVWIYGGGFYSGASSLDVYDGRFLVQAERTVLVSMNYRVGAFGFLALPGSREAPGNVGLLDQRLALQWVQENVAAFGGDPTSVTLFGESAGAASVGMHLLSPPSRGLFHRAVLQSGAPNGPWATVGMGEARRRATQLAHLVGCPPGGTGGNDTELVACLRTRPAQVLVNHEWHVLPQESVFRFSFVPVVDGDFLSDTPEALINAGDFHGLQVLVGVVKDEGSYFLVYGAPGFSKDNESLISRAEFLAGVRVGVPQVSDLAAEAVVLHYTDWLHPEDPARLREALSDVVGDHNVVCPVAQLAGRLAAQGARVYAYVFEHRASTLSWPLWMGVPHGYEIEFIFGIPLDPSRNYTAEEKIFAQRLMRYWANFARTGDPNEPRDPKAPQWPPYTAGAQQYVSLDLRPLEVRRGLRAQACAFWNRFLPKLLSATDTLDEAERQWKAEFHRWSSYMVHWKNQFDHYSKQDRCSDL
How it was run: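 Cells (SH-SY5Y, 2,000 per well) are seeded and left overnight at 37 C. Compound is added for 30 min, then DTNB and acetylthiocholine for a further 90 min at 37 C before absorbance-based thiocholine detection.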

Compound | activity, negative = inhibition | Potency
c1ccc2c(c1)OCC(C1=NCCN1)O2 (stereo not given) | -2.14% [at 52.9 µM] | 
CC(C)CCCCCOC(=O)c1ccccc1C(=O)OCCCCCC(C)C | -3.06% | 
CC(C)CC(C)N (stereo not given) | -1.02% | 
CC(C)CBr | -4.05% | 
CCOC(=O)c1ccccc1S(=O)(=O)NC(=O)Nc1nc(Cl)cc(OC)n1 | 0.765% | 
Cn1cc(C2=C(c3cn(C4CCN(Cc5ccccn5)CC4)c4ccccc34)C(=O)NC2=O)c2ccccc21 | 1.93% [at 52.9 µM] | 
CN(CCCC(O)c1cccnc1)N=O (stereo not given) | -1.11% | 
CC(C)N1C(=O)N(c2ccccc2)CSC1=NC(C)(C)C | -0.0931% | 
CCCCCCCCCCBr | -0.983% | 
Nc1ccc(Sc2ccc(N)cc2)cc1 | 3.22% | 
N#CCCO | -0.769% | 
Oc1ccc(C(c2ccc(O)cc2)(C(F)(F)F)C(F)(F)F)cc1 |  | inactive
Brc1c(Br)c(Br)c(Oc2c(Br)c(Br)c(Br)c(Br)c2Br)c(Br)c1Br | 0.803% [at 23.6 µM] | 
CN(C)S(=O)(=O)N(SC(F)(Cl)Cl)c1ccccc1 | 1.68% | 
N#CC(Cl)Cl | 2.49% | 
Nc1ccc(Cc2ccc(N)c(Cl)c2)cc1Cl | -1.22% | 
CCC(C)c1cc([N+](=O)[O-])cc([N+](=O)[O-])c1OC(=O)C=C(C)C (stereo not given) | 5.28% | 
Cc1cc(C)c(C2=C(OC(=O)CC(C)(C)C)C3(CCCC3)OC2=O)c(C)c1 | 0.588% | 
COc1ccc(N)cc1N | -9.18% [at 52.9 µM] | 

Compound | activity, negative = inhibition | Potency
S=C=Nc1cccc2ccccc12 | 1.95% | 
Nc1ccc(Cl)cc1C(=O)c1ccccc1 | 2.29% | 
CC(=[OH+])/C=C(/C)[O-].CC(=[OH+])/C=C(\C)[O-].CC(=[OH+])/C=C(\C)[O-].[Al] | 3.14% | 
O=c1c(C2CC(c3ccc(-c4ccc(Br)cc4)cc3)Cc3ccccc32)c(O)sc2ccccc12 (stereo not given) | 1.77% [at 52.9 µM] | 
O=C1C=CC(=O)c2ccccc21 | -7.98% | 
S=C(SSC(=S)N1CCCCC1)N1CCCCC1 | -3.86% [at 52.9 µM] | 
CCCCOP(=O)(CCCC)OCCCC | -0.0667% | 
Nc1ccc([N+](=O)[O-])cc1Cl | -0.291% | 
O=C/C(Cl)=C(/Cl)C(=O)O | -10.7% | 
O=c1[nH]c2ccccc2n1C1CCN(CCCC(c2ccc(F)cc2)c2ccc(F)cc2)CC1 |  | inactive
COc1ccc(OC)c(C=O)c1 | -2.04% | 
[Cl][Sb]([Cl])[Cl] | 0.372% | 
CCCCCCCCCBr | 1.8% | 
CC(C)(C)C(O)C(Oc1ccc(-c2ccccc2)cc1)n1cncn1 (stereo not given) | -1.05% | 
CCOCn1c(-c2ccc(Cl)cc2)c(C#N)c(Br)c1C(F)(F)F | -8.37% | 
CC1(C)[C@H](C(=O)O[C@H](C#N)c2cccc(Oc3ccccc3)c2)[C@@H]1/C=C(\Cl)C(F)(F)F |  | inactive
C[C@@H]1O[C@@H](O[C@H]2C[C@@H](O)[C@]3(CO)[C@H]4[C@H](O)C[C@]5(C)[C@@H](C6=CC(=O)OC6)CC[C@]5(O)[C@@H]4CC[C@]3(O)C2)[C@H](O)[C@H](O)[C@H]1O |  | inactive
CC(C)Oc1cccc(NC(=O)c2ccccc2C(F)(F)F)c1 | -5.2% | 
